The source of these data is article PMC11006913.

What all share (experiment): PBM; 200 nM protein, PBS
Details in all cases: dsDNA, one strand shown

The target of assay [1] is HOXD13 (Homo sapiens, UniProt P35453 263-343).
Assay [2] has as its target HOXD13 (Homo sapiens, UniProt P35453 263-343, T313A).
Assay [3] concerns the target HOXA7 (Homo sapiens, UniProt P31268 116-202).
For assay [4], the target named is HOXA7 (Homo sapiens, UniProt P31268 116-202, W177C).
Assay [5] deals with MSX2 (Homo sapiens, UniProt P35548 130-214, R199I).
In assay [6] the target is MSX2 (Homo sapiens, UniProt P35548 130-214).
The target of assay [7] is VAX1 (Homo sapiens, UniProt Q5SQQ9 86-172).
Assay [8] concerns the target MSX2 (Homo sapiens, UniProt P35548 130-214, F161Y).
For assay [9], the target named is VAX1 (Homo sapiens, UniProt Q5SQQ9 86-172, T142I).
Assay [10] has as its target HOXB9 (Homo sapiens, UniProt P17482 171-250).
Assay [11] concerns the target HOXB9 (Homo sapiens, UniProt P17482 171-250, R186Q).
Assay [12] has as its target PROP1 (Homo sapiens, UniProt O75360 56-141).
Assay [13] has as its target PROP1 (Homo sapiens, UniProt O75360 56-141, R99H).
The target of assay [14] is PROP1 (Homo sapiens, UniProt O75360 56-141, F88S).
Assay [15] has as its target HOXA4 (Homo sapiens, UniProt Q00056 201-287, W262R).
Assay [16] deals with HOXA4 (Homo sapiens, UniProt Q00056 201-287, R217L).
The target of assay [17] is HOXA4 (Homo sapiens, UniProt Q00056 201-287).
Assay [18] concerns the target ALX4 (Homo sapiens, UniProt Q9H161 200-286).
The target of assay [19] is ALX4 (Homo sapiens, UniProt Q9H161 200-286, Q225E).
Chain of ALX4 (Homo sapiens, UniProt Q9H161 200-286, Q225E) (Q9H161 200-286 Q225E): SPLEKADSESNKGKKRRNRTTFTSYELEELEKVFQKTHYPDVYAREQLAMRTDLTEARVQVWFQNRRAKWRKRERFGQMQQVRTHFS

Chain of HOXA7 (Homo sapiens, UniProt P31268 116-202) (P31268 116-202): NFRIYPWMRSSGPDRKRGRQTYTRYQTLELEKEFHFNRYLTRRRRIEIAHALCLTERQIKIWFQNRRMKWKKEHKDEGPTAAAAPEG
Chain of MSX2 (Homo sapiens, UniProt P35548 130-214, F161Y) (P35548 130-214 F161Y): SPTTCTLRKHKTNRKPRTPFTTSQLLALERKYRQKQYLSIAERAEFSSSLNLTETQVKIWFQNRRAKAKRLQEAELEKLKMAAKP
Chain of HOXD13 (Homo sapiens, UniProt P35453 263-343) (P35453 263-343): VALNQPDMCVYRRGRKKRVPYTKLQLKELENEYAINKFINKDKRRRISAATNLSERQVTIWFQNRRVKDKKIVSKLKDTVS
Chain of HOXA7 (Homo sapiens, UniProt P31268 116-202, W177C) (P31268 116-202 W177C): as the sequence (P31268 116-202) above, with W62C counted along it
Chain of VAX1 (Homo sapiens, UniProt Q5SQQ9 86-172, T142I) (Q5SQQ9 86-172 T142I): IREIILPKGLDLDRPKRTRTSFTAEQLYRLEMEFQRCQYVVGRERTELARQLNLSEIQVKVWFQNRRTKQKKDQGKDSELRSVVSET
Chain of HOXA4 (Homo sapiens, UniProt Q00056 201-287) (Q00056 201-287): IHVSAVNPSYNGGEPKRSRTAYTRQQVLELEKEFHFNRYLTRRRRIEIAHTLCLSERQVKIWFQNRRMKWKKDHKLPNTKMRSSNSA
Chain of HOXA4 (Homo sapiens, UniProt Q00056 201-287, R217L) (Q00056 201-287 R217L): as the sequence (Q00056 201-287) above, with R17L counted along it
Chain of VAX1 (Homo sapiens, UniProt Q5SQQ9 86-172) (Q5SQQ9 86-172): as the sequence (Q5SQQ9 86-172 T142I) above, with I57T counted along it
Chain of HOXA4 (Homo sapiens, UniProt Q00056 201-287, W262R) (Q00056 201-287 W262R): as the sequence (Q00056 201-287) above, with W62R counted along it
Chain of MSX2 (Homo sapiens, UniProt P35548 130-214, R199I) (P35548 130-214 R199I): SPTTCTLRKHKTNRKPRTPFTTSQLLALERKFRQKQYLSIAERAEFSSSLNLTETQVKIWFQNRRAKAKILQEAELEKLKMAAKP
Chain of HOXD13 (Homo sapiens, UniProt P35453 263-343, T313A) (P35453 263-343 T313A): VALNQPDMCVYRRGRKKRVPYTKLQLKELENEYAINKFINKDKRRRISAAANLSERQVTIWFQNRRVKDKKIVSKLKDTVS
Chain of MSX2 (Homo sapiens, UniProt P35548 130-214) (P35548 130-214): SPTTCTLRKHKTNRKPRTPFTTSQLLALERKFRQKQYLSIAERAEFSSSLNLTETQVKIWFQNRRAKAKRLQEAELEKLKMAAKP
Chain of ALX4 (Homo sapiens, UniProt Q9H161 200-286) (Q9H161 200-286): as the sequence (Q9H161 200-286 Q225E) above, with E26Q counted along it
Chain of PROP1 (Homo sapiens, UniProt O75360 56-141, R99H) (O75360 56-141 R99H): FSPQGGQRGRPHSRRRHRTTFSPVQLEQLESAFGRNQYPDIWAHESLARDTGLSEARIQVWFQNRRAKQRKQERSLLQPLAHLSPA
Chain of HOXB9 (Homo sapiens, UniProt P17482 171-250) (P17482 171-250): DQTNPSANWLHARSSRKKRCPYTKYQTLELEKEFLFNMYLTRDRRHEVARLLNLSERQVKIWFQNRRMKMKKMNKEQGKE
Chain of PROP1 (Homo sapiens, UniProt O75360 56-141) (O75360 56-141): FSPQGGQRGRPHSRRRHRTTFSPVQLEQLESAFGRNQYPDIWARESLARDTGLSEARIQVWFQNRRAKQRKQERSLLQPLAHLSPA
Chain of PROP1 (Homo sapiens, UniProt O75360 56-141, F88S) (O75360 56-141 F88S): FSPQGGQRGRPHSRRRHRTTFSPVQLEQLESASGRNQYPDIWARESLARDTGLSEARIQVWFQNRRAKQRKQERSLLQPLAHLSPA
Chain of HOXB9 (Homo sapiens, UniProt P17482 171-250, R186Q) (P17482 171-250 R186Q): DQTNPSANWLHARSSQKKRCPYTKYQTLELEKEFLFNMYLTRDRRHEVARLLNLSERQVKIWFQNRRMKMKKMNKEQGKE

Take CCGACCTC: the binding signal in the assay with HOXD13 [1] is 9.45 upbm affinity estimate (log intensity, higher = more binding, comparable within an allelic series); in the assay with HOXD13 [2], 9.44 upbm affinity estimate (log intensity, higher = more binding, comparable within an allelic series).

On to CCGACGCC, for which the binding signal with HOXA7 [3] is 8.58 upbm affinity estimate (log intensity, higher = more binding, comparable within an allelic series); with HOXA7 [4] it was 8.45 upbm affinity estimate (log intensity, higher = more binding, comparable within an allelic series).

For ATAATGGG, the binding signal is 11.2 upbm affinity estimate (log intensity, higher = more binding, comparable within an allelic series) with HOXA7 [3] and 8.88 upbm affinity estimate (log intensity, higher = more binding, comparable within an allelic series) in the assay with HOXA7 [4].

Regarding CCGGTGGC, the binding signal was 9.47 upbm affinity estimate (log intensity, higher = more binding, comparable within an allelic series) with MSX2 [5]; 9.29 upbm affinity estimate (log intensity, higher = more binding, comparable within an allelic series) with HOXD13 [1]; 9.56 upbm affinity estimate (log intensity, higher = more binding, comparable within an allelic series) in the assay with MSX2 [6]; 7.31 upbm affinity estimate (log intensity, higher = more binding, comparable within an allelic series) with VAX1 [7]; 9.43 upbm affinity estimate (log intensity, higher = more binding, comparable within an allelic series) with HOXD13 [2]; 9.58 upbm affinity estimate (log intensity, higher = more binding, comparable within an allelic series) with MSX2 [8]. Besides, the binding signal with VAX1 [9] is 7.45 upbm affinity estimate (log intensity, higher = more binding, comparable within an allelic series).

Take GCGACGCC: the binding signal is 7.12 upbm affinity estimate (log intensity, higher = more binding, comparable within an allelic series) in the assay with VAX1 [7] and 7.24 upbm affinity estimate (log intensity, higher = more binding, comparable within an allelic series) with VAX1 [9].

As to CCAGCCAG, the binding signal with HOXB9 [10] is 8.34 upbm affinity estimate (log intensity, higher = more binding, comparable within an allelic series); with HOXD13 [1], 9.59 upbm affinity estimate (log intensity, higher = more binding, comparable within an allelic series); in the assay with HOXD13 [2] it was 9.56 upbm affinity estimate (log intensity, higher = more binding, comparable within an allelic series); with HOXB9 [11], 8.39 upbm affinity estimate (log intensity, higher = more binding, comparable within an allelic series).

CCTACGGA: the binding signal is 7.04 upbm affinity estimate (log intensity, higher = more binding, comparable within an allelic series) with VAX1 [7] and 7.2 upbm affinity estimate (log intensity, higher = more binding, comparable within an allelic series) with VAX1 [9].

Turning to AGGCCAGC, the binding signal was 8.41 upbm affinity estimate (log intensity, higher = more binding, comparable within an allelic series) with HOXA7 [3] and 8.42 upbm affinity estimate (log intensity, higher = more binding, comparable within an allelic series) with HOXA7 [4].

As for CCGCCTCC, the binding signal is 9.48 upbm affinity estimate (log intensity, higher = more binding, comparable within an allelic series) with MSX2 [5]; 9.45 upbm affinity estimate (log intensity, higher = more binding, comparable within an allelic series) with MSX2 [6]; 9.54 upbm affinity estimate (log intensity, higher = more binding, comparable within an allelic series) with MSX2 [8].

As for ACCGGTCC, the binding signal with HOXA7 [3] is 8.49 upbm affinity estimate (log intensity, higher = more binding, comparable within an allelic series); with HOXA7 [4], 8.3 upbm affinity estimate (log intensity, higher = more binding, comparable within an allelic series).

On to CAGAGCCG, for which the binding signal with HOXA7 [3] is 8.45 upbm affinity estimate (log intensity, higher = more binding, comparable within an allelic series); with HOXA7 [4], 8.36 upbm affinity estimate (log intensity, higher = more binding, comparable within an allelic series).

Regarding CCGGACCG, the binding signal in the assay with HOXA7 [3] was 8.43 upbm affinity estimate (log intensity, higher = more binding, comparable within an allelic series); in the assay with HOXA7 [4] it was 8.36 upbm affinity estimate (log intensity, higher = more binding, comparable within an allelic series).

As to ACGGGGGC, the binding signal was 6.75 upbm affinity estimate (log intensity, higher = more binding, comparable within an allelic series) with PROP1 [12]; 6.67 upbm affinity estimate (log intensity, higher = more binding, comparable within an allelic series) in the assay with PROP1 [13]; 6.19 upbm affinity estimate (log intensity, higher = more binding, comparable within an allelic series) in the assay with PROP1 [14].

With CACCCCCG, the binding signal was 9.9 upbm affinity estimate (log intensity, higher = more binding, comparable within an allelic series) in the assay with HOXA4 [15]; 9.84 upbm affinity estimate (log intensity, higher = more binding, comparable within an allelic series) with HOXA4 [16]; 9.95 upbm affinity estimate (log intensity, higher = more binding, comparable within an allelic series) with HOXA4 [17].

On to AGCCCGGG, for which the binding signal with MSX2 [5] is 9.38 upbm affinity estimate (log intensity, higher = more binding, comparable within an allelic series); with MSX2 [6], 9.25 upbm affinity estimate (log intensity, higher = more binding, comparable within an allelic series); in the assay with VAX1 [7], 6.75 upbm affinity estimate (log intensity, higher = more binding, comparable within an allelic series); with MSX2 [8], 9.37 upbm affinity estimate (log intensity, higher = more binding, comparable within an allelic series); with VAX1 [9], 6.9 upbm affinity estimate (log intensity, higher = more binding, comparable within an allelic series).

For CCCAACGG, the binding signal was 9.93 upbm affinity estimate (log intensity, higher = more binding, comparable within an allelic series) with HOXA4 [15]; 9.99 upbm affinity estimate (log intensity, higher = more binding, comparable within an allelic series) with HOXA4 [16]; 9.83 upbm affinity estimate (log intensity, higher = more binding, comparable within an allelic series) with HOXA4 [17].

For ACCGTGTC, the binding signal with HOXA7 [3] was 8.54 upbm affinity estimate (log intensity, higher = more binding, comparable within an allelic series); with HOXA7 [4] it was 8.46 upbm affinity estimate (log intensity, higher = more binding, comparable within an allelic series).

As for CAGCCCCC, the binding signal in the assay with HOXA4 [15] is 9.74 upbm affinity estimate (log intensity, higher = more binding, comparable within an allelic series); in the assay with HOXA4 [16] it was 9.65 upbm affinity estimate (log intensity, higher = more binding, comparable within an allelic series); in the assay with HOXA4 [17], 9.71 upbm affinity estimate (log intensity, higher = more binding, comparable within an allelic series); with VAX1 [7], 7.33 upbm affinity estimate (log intensity, higher = more binding, comparable within an allelic series); in the assay with VAX1 [9], 7.4 upbm affinity estimate (log intensity, higher = more binding, comparable within an allelic series).

Consider CCCCCAAC, for which the binding signal was 9.78 upbm affinity estimate (log intensity, higher = more binding, comparable within an allelic series) with HOXA4 [15]; 9.67 upbm affinity estimate (log intensity, higher = more binding, comparable within an allelic series) in the assay with HOXA4 [16]; 9.61 upbm affinity estimate (log intensity, higher = more binding, comparable within an allelic series) in the assay with HOXA4 [17].

As to CGGTGGGC, the binding signal in the assay with HOXD13 [1] was 9.53 upbm affinity estimate (log intensity, higher = more binding, comparable within an allelic series); with HOXD13 [2], 9.44 upbm affinity estimate (log intensity, higher = more binding, comparable within an allelic series).

For the sequence AGCCGGGG, the binding signal with ALX4 [18] was 8.22 upbm affinity estimate (log intensity, higher = more binding, comparable within an allelic series); with ALX4 [19], 8.28 upbm affinity estimate (log intensity, higher = more binding, comparable within an allelic series).

Regarding GCGTGCGA, the binding signal with ALX4 [18] was 7.96 upbm affinity estimate (log intensity, higher = more binding, comparable within an allelic series); with ALX4 [19], 8.17 upbm affinity estimate (log intensity, higher = more binding, comparable within an allelic series).

On to GGCAGGAC, for which the binding signal is 9.94 upbm affinity estimate (log intensity, higher = more binding, comparable within an allelic series) in the assay with HOXA4 [15]; 9.72 upbm affinity estimate (log intensity, higher = more binding, comparable within an allelic series) in the assay with HOXA4 [16]; 9.8 upbm affinity estimate (log intensity, higher = more binding, comparable within an allelic series) in the assay with HOXA4 [17].

With CAGCCCGG, the binding signal with HOXD13 [1] is 9.67 upbm affinity estimate (log intensity, higher = more binding, comparable within an allelic series); with HOXD13 [2], 9.74 upbm affinity estimate (log intensity, higher = more binding, comparable within an allelic series).

CCCCCCGG: the binding signal was 8.78 upbm affinity estimate (log intensity, higher = more binding, comparable within an allelic series) with HOXD13 [1] and 8.98 upbm affinity estimate (log intensity, higher = more binding, comparable within an allelic series) in the assay with HOXD13 [2].

In the case of CCCTGGCC, the binding signal is 9.39 upbm affinity estimate (log intensity, higher = more binding, comparable within an allelic series) with MSX2 [5]; 9.28 upbm affinity estimate (log intensity, higher = more binding, comparable within an allelic series) with HOXD13 [1]; 9.37 upbm affinity estimate (log intensity, higher = more binding, comparable within an allelic series) in the assay with MSX2 [6]; 6.64 upbm affinity estimate (log intensity, higher = more binding, comparable within an allelic series) in the assay with VAX1 [7]; 9.38 upbm affinity estimate (log intensity, higher = more binding, comparable within an allelic series) with HOXD13 [2]; 9.41 upbm affinity estimate (log intensity, higher = more binding, comparable within an allelic series) with MSX2 [8]. For the same sequence, the binding signal in the assay with VAX1 [9] was 6.9 upbm affinity estimate (log intensity, higher = more binding, comparable within an allelic series).

On to GTCTAGAC, for which the binding signal is 9.98 upbm affinity estimate (log intensity, higher = more binding, comparable within an allelic series) in the assay with HOXA4 [15]; 10.1 upbm affinity estimate (log intensity, higher = more binding, comparable within an allelic series) in the assay with HOXA4 [16]; 9.99 upbm affinity estimate (log intensity, higher = more binding, comparable within an allelic series) with HOXA4 [17].
